An excerpt weighted towards active compounds, which were near 3.8% of everything screened.
Sfp PPTase inh: blocks B. subtilis Sfp PPTase activity; Biochemical Sfp PPTase activity, qHTS; Potency, µM, without a hit: largest response in the series, negative = inhibition, hits mostly inhibitors; Q9F4F7; 310,000 compounds, 3.5% hits;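 further: the enzyme is Sfp with the accession as filed and its product quenches rhodamine fluorescence; 0% = enzyme reaction without inhibitor and -100% = no enzyme wells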
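Compounds were incubated with enzyme (final 15 nM) for 15 min at room temperature before substrate addition started the reaction. Fluorescence at 525 nm excitation, 598 nm emission was recorded immediately and after 30 minutes.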
TrxR1 substrate: rat thioredoxin reductase 1 substrate activity; O89049; purified TrxR1 substrate turnover, NADPH consumption readout; Potency, µM (top dose mostly 114 µM), without a hit: at the top dose activity change, negative = substrate turnover; 390,000 compounds, 0.01% hits; AID 588456; further: nearly all actives have a fitted effect of over 50% in size
Target sequence (O89049 whole entry, looked up): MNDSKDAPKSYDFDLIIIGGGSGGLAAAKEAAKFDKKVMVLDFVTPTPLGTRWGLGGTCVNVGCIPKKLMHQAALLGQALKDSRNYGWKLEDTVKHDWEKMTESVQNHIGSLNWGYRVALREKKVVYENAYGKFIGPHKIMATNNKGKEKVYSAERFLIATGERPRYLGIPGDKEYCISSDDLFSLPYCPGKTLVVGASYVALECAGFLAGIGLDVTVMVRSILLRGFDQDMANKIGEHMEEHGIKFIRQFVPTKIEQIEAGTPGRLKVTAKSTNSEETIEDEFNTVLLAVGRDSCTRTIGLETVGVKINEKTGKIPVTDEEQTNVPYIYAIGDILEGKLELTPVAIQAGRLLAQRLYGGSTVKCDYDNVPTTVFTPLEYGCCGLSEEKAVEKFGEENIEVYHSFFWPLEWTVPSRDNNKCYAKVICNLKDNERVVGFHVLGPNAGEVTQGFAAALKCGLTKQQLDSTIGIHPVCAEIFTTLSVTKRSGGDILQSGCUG
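Rat TrxR1, dispensed at 90 nM, was prereduced with 400 uM NADPH (final) for 5 min at ~22 deg C, then incubated with compound 15 min before 400 uM selenite. A first-read NADPH fluorescence drop versus no-compound background flagged substrates.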
VDR inh: vitamin D3 receptor (human) inhibition | P11473 | VDR-SRC2-3 peptide fluorescence polarization, 2 h | Potency, µM, for the others: max response, negative = inhibition, actives largely listed as inhibitors | 400,000 compounds, 0.93% hits | AID 504847
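Measured by FP: displacement of SRC2-3 coactivator peptide from VDR by library compounds, following a two-hour ambient incubation.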
KAT2A inh: blocks human GCN5L2 histone acetyltransferase; 390,000 compounds, 0.21% hits; Q92830; GCN5L2 HAT assay, ThioGlo1 CoA-SH fluorescence; Potency, µM (highest dose often 58.9 µM), for inactives: at the top dose activity change, negative = inhibition, most hits filed as inhibitors
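GCN5L2 (20 nM) in 50mM HEPES pH 7.5, 0.1mM EDTA, 0.01% Tween-20 preincubated 15 min with compounds at room temperature. Reaction started with H3(1-25) 75uM, acetyl-CoA 70uM, ThioGlo1 50uM; CoA-thiol fluorescence (Ex340/Em540) read at 0 and 20 min.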
TrxR1 inh: inhibitors of rat thioredoxin reductase 1 | Potency, µM (titrated, usually from 114 µM), for inactives: top-dose activity change, negative = inhibition, usual class: inhibitors | 390,000 compounds, 1% hits | O89049 | recombinant rTrxR1, NADPH fluorescence consumption, selenite substrate | AID 588453; further: nearly all actives have a fitted effect of over 65% in size
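Rat TrxR1 (90 nM in the dispensed reagent) was pre-reduced with 400 uM NADPH for 5 min at room temperature, then incubated with compound for 15 min. After 400 uM selenite was added, NADPH fluorescence (Ex 340/Em 450 nm) was followed for 8 min.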
GLS inhibitor: inhibitors of human glutaminase (GLS) | O94925 | GLS enzymatic activity, qHTS titration | Potency, µM (series often up to 45.5 µM), for the others: at the highest dose activity change, negative = inhibition, most hits filed as inhibitors | 410,000 compounds, 0.21% hits | AID 624170
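hKGA in 45 mM KH2PO4 pH 8.2, 0.02% Tween-20 with pin-transferred compounds; 1 mM L-glutamine (stock) plus glutamate oxidase/HRP/Amplex Red coupling added. Fluorescence read initially and after 30 min at RT.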
The depositor's hits bear a star; ? = inconclusive; / = not tested or not shown; ! = not confirmed by another sample; [ ] = another dose, or the depositor's remark. The call rests on the fitted dose curve; in most records, active means well fitted curve in the direction sought with a large enough effect; inconclusive means small, poorly fitted or top-dose-only effect, or another doubt; inactive means no such curve, though single readings can be large; an effect the other way counts as inactive or inconclusive. Unless noted, on the % scale 0 is the no-effect control and ±100 the full control effect; potency means the concentration at half of the fitted maximal effect.

SMILES	Sfp PPTase inh	TrxR1 substrate	VDR inh	KAT2A inh	TrxR1 inh	GLS inhibitor
O=C(c1ccc(CS(=O)(=O)c2ccccc2)o1)N1CCC2(CC1)OCCO2	-34.8%	4.4%[57.1 µM]	-9.3%	-2.4%	28.2µM*	-5.4%
CC(C)C[C@H](NC(=O)[C@H](Cc1ccccc1)NC(=O)CNC(=O)CNC(=O)[C@@H](N)Cc1ccc(O)cc1)C(=O)N[C@@H](CCCN=C(N)N)C(=O)N[C@@H](CCCCN)C(=O)N[C@@H](Cc1ccc(O)cc1)C(=O)N1CCC[C@H]1C(=O)N[C@@H](CCCCN)C(=O)O	19.5%	/	-2.1%	6.2%	/	/
Cc1ccc(C2=NCC(=O)N(CC(=O)N3CCCCC3)c3sc(C)c(C)c32)cc1	?	5.7%[57.1 µM]	5.7%	-6.2%	-13.8%	-8.9%
O=C1/C(=C/c2cccnc2)N2CCC1CC2	21.2%	0.4%	2.7%	-0.8%	-6.2%	-16.0%
COc1ccc(CN2C(=O)NC(=O)/C(=C\c3ccco3)C2=O)cc1	70.8µM*	-4.8%	54.3%	?	?	-5.1%
C=C1[C@@H]2CC[C@H]3[C@@]4(C)C[C@@H](O[C@@H]5O[C@H](CO)[C@H](OS(=O)(=O)O)[C@@H](OS(=O)(=O)O)[C@@H]5OC(=O)CC(C)C)C[C@@H](C(=O)O)[C@H]4CC[C@@]3(C2)[C@H]1O	17.3%	/	-2.7%	4.6%[21.4 µM]	/	/
COc1cccc(-n2c(CN3CCN(C)CC3)nc3ccc([N+](=O)[O-])cc3c2=O)c1	7.94µM*	-13.0%	-7.5%	-5.5%	?	?
C[C@@H]1COc2cccc(N3CCN(C)CC3)c2S(=O)(=O)N1	/	/	/	/	/	7.0%
C[C@@H]1CN([C@@H](C)CO)C(=O)CCCn2nncc2CO[C@@H]1CN(C)C(=O)Nc1ccc(N2CCCCC2)cc1	/	/	/	/	/	3.6%
Cc1ccc2ccccc2c1NC(=O)CNC1CCCCC1	-2.5%	8.2%	-1.8%	-1.2%	17.8%	-1.7%
Cc1ccc2cc3c(ccc4ccccc43)c3c2c1CC3	50.1µM*	/	-2.4%	-20.8%	/	/
CCCc1cc2c(n1Cc1ccc(C)cc1)C(C)C1CN(C(=O)c3ccccc3)C(C)(C(=O)OC)C21 (configuration not stated)	11.9%	/	/	/	/	/
O=C1NC(=S)NC(=O)C1C/C=C/c1ccccc1	44.7µM*	-6.0%	79.4µM*	3.6%	50.1µM*	?
CC1=C(C(=O)O)N2C(=O)C(NC(=O)c3nn(C)cc3[N+](=O)[O-])C2SC1 (configuration not stated)	3.98µM*	5.3%	?	-1.4%	-14.0%	19.0%
C#CC(CC)(CC)NC(=O)Nc1ccc(OCC)cc1	10.1%	-0.9%	1.8%	-9.7%	18.1%	-3.3%
CCn1c(O)c(C(=O)CC2NCCc3ccccc32)c(=O)n(CC)c1=S (configuration not stated)	44.7µM*	-0.2%	-4.1%	-1.0%	-12.2%	3.2%
COc1cc(OC)c(OC)cc1/C=C1/C(=O)NC(=O)N(Cc2ccccc2)C1=O	-14.2%	-6.7%	-4.9%	-1.4%	-23.4%	7.8%
CC1=CC2OC3CC4OC(=O)C=CC=CC(C(C)O)OCC(O)C(C)CC(=O)OCC2(CC1O)C4(C)C31CO1 (configuration not stated)	/	1.5%	7.6%	/	44.7µM*	-8.5%
Cc1o[nH]c(=O)c1C[C@@H](N)C(=O)O	79.4µM*!	1.4%	-21.6%	-14.2%[0.501 µM]	13.5%	/
COc1ccc(CN2C(=O)NC(=O)/C(=C\c3cc(OC)c(OC)c(OC)c3)C2=O)cc1	-8.5%	7.0%[57.1 µM]	50.1µM*	-1.6%	?	-1.2%
CCCc1cc2c(n1Cc1ccco1)C(C)C1CN(C(=O)c3ccccc3)C(C)(C(=O)OC)C21 (configuration not stated)	31.6µM*	/	/	/	/	/
O=Cc1ccc(O)c(O)c1	31.6µM*	-14.0%	10.7%	-9.5%	-21.9%	?
CC[n+]1c(-c2ccccc2)c2cc(N)ccc2c2ccc(N)cc21	?	0.1%[11.4 µM]	6.31µM*	?	0.0%[11.4 µM]	-2.0%
Cc1[nH]n(-c2ccccc2)c(=O)c1C(c1cccc([N+](=O)[O-])c1O)c1c(C)[nH]n(-c2ccccc2)c1=O	-5.2%	-6.9%[57.1 µM]	?	-2.0%	-24.5%[57.1 µM]	10µM*
Cc1cccc(CN2CCN(CC(=O)N3CCC4(CC3)OCCO4)C2=O)c1	8.9%	2.2%	14.2%	-5.9%[0.501 µM]	-0.6%	4.0%
Nc1ncnc2c1ncn2[C@@H]1O[C@H](COP(=O)(O)OP(=O)(O)OP(=O)(O)O)[C@H]2OC3(O[C@H]21)C([N+](=O)[O-])=CC(=[N+]([O-])[O-])C=C3[N+](=O)[O-] (some centres not stated)	8.91µM*	/	?	-6.7%	/	/
